# Laboratory results published in the supplement of paper PMC8728848.
# Many of the other results were omitted from the sample, so the strongest signals are more common in it than they were.
# B1: Neuropilin-1 (Homo sapiens), O14786 (protein)
# chain: FKCMEALGMESGEIHSDQITASSQYSTNWSAERSRLNYPENGWTPGEDSYREWIQVDLGLLRFVTAVGTQGAISKETKKKYYVKTYKIDVSSNGEDWITIKEGNKPVLFQGNTNPTDVVVAVFPKPLITRFVRIKPATWETGISMRFEVYGCKITDYPCSGMLGMVSGLISDSQITSSNQGDRNWMPENIRLVTSRSGWALPPAPHSYINEWLQIDLGEEKIVRGIIIQGGKHRENKVFMRKFKIGYSNNGSDWKMIMDDSKRKAKSFEGNNNYDTPELRTFPALSTRFIRIYPERATHGGLGLRMELLGCEVE
# Tests used:
# Test in all cases: glycan array binding signal (z-score within array); higher = stronger binding
# Conditions in all cases: glycan notation: IUPAC condensed, linker removed
# [1] = biological target: Fuc(a1-2)Gal(b1-3)GlcNAc(b1-2)Man(a1-3)[Fuc(a1-2)Gal(b1-3)GlcNAc(b1-2)Man(a1-6)]Man(b1-4)GlcNAc(b1-4)GlcNAc
# In short: (§1)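 From the Consortium for Functional Glycomics database, 3228 arrays were curated, keeping only those whose protein sequence was available. Binding is given as a within-array Z-score averaged across arrays sharing a protein sequence and across linkers. Negative Z-scores can be read as non-binding.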
# [2] = biological target: Fuc(a1-2)Gal(b1-4)GlcNAc(b1-2)Man(a1-3)[Fuc(a1-2)Gal(b1-4)GlcNAc(b1-2)Man(a1-6)]Man(b1-4)GlcNAc(b1-4)GlcNAc
# In short: as §1
# [3] = biological target: Fuc(a1-2)Gal(b1-4)[Fuc(a1-3)]GlcNAc(b1-2)Man(a1-3)[Fuc(a1-2)Gal(b1-4)[Fuc(a1-3)]GlcNAc(b1-2)Man(a1-6)]Man(b1-4)GlcNAc(b1-4)GlcNAc
# In short: as §1
# [4] = biological target: Fuc(a1-2)[Gal(a1-3)]Gal(b1-4)GlcNAc(b1-2)Man(a1-3)[Fuc(a1-2)[Gal(a1-3)]Gal(b1-4)GlcNAc(b1-2)Man(a1-6)]Man(b1-4)GlcNAc(b1-4)GlcNAc
# In short: as §1
# [5] = biological target: Fuc(a1-2)[GalNAc(a1-3)]Gal(b1-4)GlcNAc(b1-2)Man(a1-3)[GalNAc(a1-3)[Fuc(a1-2)]Gal(b1-4)GlcNAc(b1-2)Man(a1-6)]Man(b1-4)GlcNAc(b1-4)GlcNAc
# In short: as §1
# [6] = biological target: Fuc(a1-3)[Gal(b1-4)]Glc6S
# In short: as §1
# [7] = biological target: Fuc(a1-3)[Gal(b1-4)]GlcNAc
# In short: as §1
# [8] = biological target: Fuc(a1-3)[Gal(b1-4)]GlcNAc(b1-2)Man(a1-3)[Fuc(a1-3)[Gal(b1-4)]GlcNAc(b1-2)Man(a1-6)]Man(b1-4)GlcNAc(b1-4)GlcNAc
# In short: as §1
# [9] = biological target: Fuc(a1-3)[Gal3S(b1-4)]GlcNAc
# In short: as §1
# Gal(a1-6)Glc = biological target: Gal(a1-6)Glc
# In short: as §1
# [10] = biological target: Gal(b1-3)Gal(b1-4)GlcNAc(b1-2)Man(a1-3)[Gal(b1-3)Gal(b1-4)GlcNAc(b1-2)Man(a1-6)]Man(b1-4)GlcNAc(b1-4)GlcNAc
# In short: as §1
# [11] = biological target: Gal(b1-3)[Neu5Ac(a2-6)]GalNAc
# In short: as §1
# [12] = biological target: Gal(b1-4)GalNAc(b1-3)[Fuc(a1-2)]Gal(b1-4)GlcNAc
# In short: as §1
# Gal(b1-4)Glc = biological target: Gal(b1-4)Glc
# In short: as §1
# [13] = biological target: Gal(b1-4)GlcNAc(b1-2)Man(a1-3)[Man(a1-6)]Man(b1-4)GlcNAc(b1-4)GlcNAc
# In short: as §1
# [14] = biological target: Gal(b1-4)GlcNAc(b1-3)Gal(b1-4)GlcNAc
# In short: as §1
# [15] = biological target: Gal3S(b1-4)[Fuc(a1-3)]Glc
# In short: as §1
# Gal4S(b1-4)GlcNAc = biological target: Gal4S(b1-4)GlcNAc
# In short: as §1
# Gal6S(b1-4)GlcNAc = biological target: Gal6S(b1-4)GlcNAc
# In short: as §1
# [16] = biological target: GalNAc(b1-4)GlcNAc(b1-2)Man(a1-3)[GalNAc(b1-4)GlcNAc(b1-2)Man(a1-6)]Man(b1-4)GlcNAc(b1-4)GlcNAc
# In short: as §1
# GlcA(b1-6)Gal = biological target: GlcA(b1-6)Gal
# In short: as §1
# [17] = biological target: GlcNAc(a1-4)Gal(b1-4)GalNAc
# In short: as §1
# [18] = biological target: GlcNAc(a1-4)Gal(b1-4)GlcNAc(b1-3)Gal(b1-4)GlcNAc
# In short: as §1
# [19] = biological target: GlcNAc(b1-2)Man(a1-3)[GlcNAc(b1-2)Man(a1-6)]Man(b1-4)GlcNAc(b1-4)GlcNAc
# In short: as §1
# [20] = biological target: Man(a1-3)[Man(a1-6)]Man(b1-4)GlcNAc(b1-4)GlcNAc
# In short: as §1
# [21] = biological target: Neu5Ac(a2-3)Gal(b1-3)GalNAc
# In short: as §1
# [22] = biological target: Neu5Ac(a2-3)Gal(b1-3)[Fuc(a1-4)]GlcNAc(b1-3)Gal(b1-4)[Fuc(a1-3)]GlcNAc
# In short: as §1
# [23] = biological target: Neu5Ac(a2-3)Gal(b1-4)[Fuc(a1-3)]GlcNAc(b1-6)[Gal(b1-3)]GalNAc
# In short: as §1
# [24] = biological target: Neu5Ac(a2-6)Gal(b1-4)GlcNAc
# In short: as §1
binder,measurement,setting,value
B1,glycan array binding signal (z-score),[1],1.14
same,glycan array binding signal (z-score),[2],5.83
same,glycan array binding signal (z-score),[3],4.73
same,glycan array binding signal (z-score),[4],6.43
same,glycan array binding signal (z-score),[5],5.34
same,glycan array binding signal (z-score),[6],0.455
same,glycan array binding signal (z-score),[7],-0.168
same,glycan array binding signal (z-score),[8],10.4
same,glycan array binding signal (z-score),[9],-0.158
same,glycan array binding signal (z-score),Gal(a1-6)Glc,-0.168
same,glycan array binding signal (z-score),[10],6.05
same,glycan array binding signal (z-score),[11],-0.23
same,glycan array binding signal (z-score),[12],-0.281
same,glycan array binding signal (z-score),Gal(b1-4)Glc,-0.292
same,glycan array binding signal (z-score),[13],-0.228
same,glycan array binding signal (z-score),[14],-0.228
same,glycan array binding signal (z-score),[15],0.036
same,glycan array binding signal (z-score),Gal4S(b1-4)GlcNAc,-0.235
same,glycan array binding signal (z-score),Gal6S(b1-4)GlcNAc,-0.225
same,glycan array binding signal (z-score),[16],0.263
same,glycan array binding signal (z-score),GlcA(b1-6)Gal,-0.189
same,glycan array binding signal (z-score),[17],1.27
same,glycan array binding signal (z-score),[18],-0.004
same,glycan array binding signal (z-score),[19],-0.176
same,glycan array binding signal (z-score),[20],-0.133
same,glycan array binding signal (z-score),[21],-0.216
same,glycan array binding signal (z-score),[22],0.065
same,glycan array binding signal (z-score),[23],0.942
same,glycan array binding signal (z-score),[24],-0.254
